From PubChem BioAssay (NCATS)
“And” between values parts separate entries of the source, which are not always exact repeats. Equal values may be shown once. Results filed as inconclusive are left out. The source made the active and inactive calls. Unless noted, calls come from the whole dose curve; as a rule, active = well fitted curve in the direction sought with a large enough effect; inconclusive = small, poorly fitted or top-dose-only effect, or another doubt; inactive = no such curve, though single readings can be large; an effect the other way counts as inactive or inconclusive.

What was measured:
[1] = qHTS assay for small molecule agonists of the antioxidant response element (ARE) signaling pathway (AID 651741; active = well fitted activation curve with a large enough effect in the signal ratio; the % refers to the signal ratio; note: potency is the fitted concentration of half-maximal effect; for activation: % of control where 0% means no effect)
In short: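 Reporter: beta-lactamase under ARE, stably in HepG2. Exposure: 16 h, 37 C, compounds delivered in DMSO by pin tool after 5 h cell preincubation. Readout: FRET substrate fluorescence after 2 h at RT.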

[2] = qHTS assay for small molecule activators of the p53 signaling pathway (AID 651743; active = well fitted activation curve with a large enough effect in the signal ratio, not every such curve was filed as active; the % refers to the signal ratio; note: % of control where 0% means no effect); conditions: HCT-116 p53RE-bla, beta-lactamase FRET ratio, 16 h; stronger effect = higher value
In short: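 Agonist-mode quantitative HTS in HCT-116 cells carrying a p53-response-element beta-lactamase reporter; 16 h compound treatment at 37 C, then FRET substrate loading for 2 h at room temperature and fluorescence read.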

[3] = qHTS assay for small molecule activators of the nuclear factor-kappa B (NF-kB) signaling pathway (AID 651749; active = well fitted activation curve with a large enough effect in the signal ratio; the % refers to the signal ratio; note: potency is the fitted concentration of half-maximal effect; for activation: % of control where 0% means no effect); conditions: NF-kB-bla ME-180 cells, beta-lactamase FRET ratio, 16 h; activation: stronger effect = higher value
In short: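 Human ME-180 cervical cells with an NF-kB-bla construct; compounds added via 23 nL pin transfer, DMSO as vehicle; incubation 16 hr. Reporter activity measured by FRET disruption.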

[4] = qHTS assay for small molecule disruptors of the mitochondrial membrane potential - 5 hr assay (AID 651755; calls by dose curve; note: % is set by controls: 0 for no effect and ±100 for the full control effect; nearly all actives have a fitted effect of over 40% in size)
In short: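 Seed HepG2 overnight, add compound, incubate 5 hr at 37C and 5% CO2, stain 30 min with Mito-MPS, then measure monomer (490/535 nm) and aggregate (540/590 nm) fluorescence.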

[5] = qHTS assay to identify small molecules that stimulate interleukin-8 (IL-8) secretion (AID 651758; active = well fitted activation curve with a large enough effect in the signal ratio; the % refers to the signal ratio; note: 0% is about no effect)
In short: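 Quantitative HTS in THP-1 monocytic cells at 2000 cells per well, with 16 hrs compound incubation at 37 C. IL-8 in the medium was then quantified by HTRF immunoassay, read after 1-3 hrs at room temperature.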

[6] = qHTS assay for environmental chemicals that activate the Aryl hydrocarbon Receptor (AhR) signaling pathway (AID 651777); conditions: 1A2-DRE human hepatoma cells, luciferase, 24 h; stronger effect = higher value; note: % of control where 0% means no effect; nearly all actives have a fitted effect of over 15% in size
In short: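 Human hepatoma 1A2-DRE cells stably carrying a DRE/CYP1A2 promoter–luciferase reporter, 1,200 cells/well, exposed to compound 24 hr at 37 C. Luciferase read by One-Glo luminescence after 30 min at room temperature; increased signal marks AhR activation.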

[7] = qHTS of Trypanosoma Brucei Inhibitors: LOPAC Validation (AID 624147); note: 0% is about no effect
In short: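 Luminescent Kinase-Glo Plus end-point after 45 min room-temperature reaction of T. brucei pyruvate kinase started with 130 uM ADP (final). Buffer TEA 50 mM pH 7.2 with KCl, MgCl2, BSA, Tween-20; titration-based qHTS with fitted concentration-effect curves.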

[8] = molecular target: Glucagon-like peptide 1 receptor (Homo sapiens) (UniProt P43220); assay: qHTS of GLP-1 Receptor Agonists: LOPAC Validation (AID 624148);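 note: 0% is about no effect; higher luminescence signal means agonism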
In short: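 HEK293 cells stably co-expressing a cAMP-responsive luciferase reporter and a hypersensitive GLP-1R were plated 12 h at 37 °C and exposed to compounds for 4-6 hr at 37 °C, 5% CO2. Luminescence was read 12 min after adding detection reagent.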

[9] = qHTS of Nrf2 Activators: LOPAC Validation (AID 624149); note: 0% is about no effect
In short: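 Luciferase signal from ARE activation, read with Steady-Glo after 30 min at room temperature. Compounds were pin-transferred onto AREc32_Fluc cells (1000/well, OPTI-MEM/5% FBS, seeded overnight) and left 24 hr at 37 deg C.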

[10] = molecular target: Tumor necrosis factor (Homo sapiens) (UniProt P01375); assay: qHTS assay to identify small molecules that stimulate Tumor Necrosis Factor-alpha (TNF-alpha) secretion (AID 651757; active = well fitted curve in the direction sought with a large enough effect in the signal ratio; the % refers to the signal ratio; note: 0% is about no effect)
In short: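 Secreted TNF-alpha quantified by TR-FRET sandwich of two labeled anti-TNF-alpha antibodies, incubated 3 hr at room temperature. Preceded by 17 hr, 37 C compound treatment of THP-1 cells at 3000 cells/well.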

[11] = Cytotoxicity counterscreen for NFkB agonists and antagonists (AID 624476);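 note: cells exposed to compound for 48 hours; % is set by controls: 0 for no effect and ±100 for the full control effect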
[12] = qHTS Assay for Identification of Small Molecule Agonists for NFkB Signaling Pathway. (AID 624478);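 note: compounds tested together with TNF alpha at its EC50 of 10 pM; 0% is about no effect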
In short: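 Compounds were added with 10 pM TNF alpha (EC50 level) to ME-180 NFkB-bla cells in low-serum Opti-MEM and incubated 5 hrs at 37 C. Beta-lactamase FRET read-out used 405 nm excitation and 460 and 530 nm emission.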

[13] = qHTS Assay for Identification of Small Molecule Antagonists for NFkB Signaling Pathway. (AID 624479; calls by dose curve;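 note: pathway stimulated with TNF alpha; % is set by controls: 0 for no effect and ±100 for the full control effect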)
[14] = Cell Proliferation Assay against the TMD8 Cell Line (AID 651645); conditions: TMD8 DLBCL cell line proliferation/viability; at 46.1 µM (top of the series) unless noted;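 note: cells exposed to compound for 48 h before reading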
In short: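 Viability by CellTiter-Glo after 48 h compound exposure of 500 log-phase TMD8 cells per well (RPMI, 5% FBS). Percent activity scaled between DMSO (100%) and 9.2 uM final bortezomib (0%).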

[15] = Cell Proliferation Assay against the HBL1 Cell Line (AID 651646); conditions: HBL1 DLBCL cells; at 46.1 µM (top of the series) unless noted;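 note: cells exposed to compound for 48 h before reading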
In short: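 After a 48 h incubation of 500 HBL1 cells/well in phenol red-free RPMI plus 5% FBS, relative luciferase units from CellTiter-Glo gave percent activity against DMSO and 9.2 uM bortezomib (final) controls.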

[16] = Cell Proliferation Assay against the TMD8 Cell Line (Caspase readout at 16 hrs) (AID 651712);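 note: 0% = DMSO and 100% = 9.2 µM bortezomib caspase activation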
In short: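 16 h, 37 °C, TMD8 (500 cells/well), RPMI/5% FBS no phenol red; Caspase-Glo 3/7, 15 min RT, luminescence; %act: DMSO 0, bortezomib 9.2 uM final 100.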

[17] = Cell Proliferation Assay against the TMD8 Cell Line (Caspase readout at 8 hrs) (AID 651713);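 note: 0% = DMSO and 100% = 9.2 µM bortezomib caspase signal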
In short: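 Apoptosis read-out: Caspase-Glo luminescence after 8 h compound exposure of TMD8 lymphoma cells at 37C, 5% CO2. Signals were normalized as percent activity between DMSO and bortezomib (9.2 uM final) controls.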

[18] = qHTS assay for small molecule disruptors of the mitochondrial membrane potential - 1 hr assay (AID 651754; calls by dose curve; note: % is set by controls: 0 for no effect and ±100 for the full control effect; nearly all actives have a fitted effect of over 35% in size)
In short: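 Mitochondrial potential in living HepG2 cells after 1 hr compound treatment at 37C was read with Mito-MPS dye added for a further 30 min. Red aggregate and green monomer fluorescence were measured; loss of potential leaves dye as cytoplasmic monomers.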

[19] = molecular target: Glutaminase kidney isoform, mitochondrial (Homo sapiens) (UniProt O94925); assay: qHTS for Inhibitors of Glutaminase (GLS): LOPAC Validation (AID 624146);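 note: glutamate product detected by oxidase and peroxidase coupled Amplex red fluorescence gain; % is set by controls: 0 for no effect and ±100 for the full control effect; nearly all actives have a fitted effect of over 60% in size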
In short: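 hKGA in 45 mM KH2PO4 pH 8.2, 0.02% Tween-20 with pin-transferred compounds; 1 mM L-glutamine (stock) plus glutamate oxidase/HRP/Amplex Red coupling added. Fluorescence read initially and after 30 min at RT.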

[20] = HTS Assay for Allosteric Antagonists of the Human D2 Dopamine Receptor: Hit Validation in HTRF (AID 624455);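 note: stable D1 dopamine receptor cell line scored for blocking the D1 response; % is set by controls: 0 for no effect and ±100 for the full control effect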
In short: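 Inhibition of the D1-mediated response was measured by HTRF. Cells used were a line stably expressing the D1 dopamine receptor.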

Chain of Tumor necrosis factor (Homo sapiens) (P01375 whole entry, looked up): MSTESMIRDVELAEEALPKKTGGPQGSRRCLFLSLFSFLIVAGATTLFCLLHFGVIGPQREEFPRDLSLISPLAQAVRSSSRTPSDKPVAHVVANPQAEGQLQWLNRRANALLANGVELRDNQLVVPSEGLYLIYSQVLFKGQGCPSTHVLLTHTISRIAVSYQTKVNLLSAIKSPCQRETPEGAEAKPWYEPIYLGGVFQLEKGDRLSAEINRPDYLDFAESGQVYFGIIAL
Chain of Glucagon-like peptide 1 receptor (Homo sapiens) (P43220 whole entry, looked up): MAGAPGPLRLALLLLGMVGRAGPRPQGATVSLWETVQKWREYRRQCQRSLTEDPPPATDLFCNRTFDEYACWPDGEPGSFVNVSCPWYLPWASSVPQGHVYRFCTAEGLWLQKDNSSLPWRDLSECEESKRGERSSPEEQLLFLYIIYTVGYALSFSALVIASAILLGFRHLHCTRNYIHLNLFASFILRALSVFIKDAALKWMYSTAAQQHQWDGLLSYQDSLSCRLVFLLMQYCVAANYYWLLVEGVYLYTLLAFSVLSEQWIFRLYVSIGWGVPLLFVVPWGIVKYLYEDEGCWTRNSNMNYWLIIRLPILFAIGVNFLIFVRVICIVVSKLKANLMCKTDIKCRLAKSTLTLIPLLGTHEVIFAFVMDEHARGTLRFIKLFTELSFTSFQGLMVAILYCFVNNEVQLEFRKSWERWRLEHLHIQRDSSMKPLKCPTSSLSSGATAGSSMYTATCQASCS
Chain of Glutaminase kidney isoform, mitochondrial (Homo sapiens) (O94925 whole entry, looked up, canonical isoform): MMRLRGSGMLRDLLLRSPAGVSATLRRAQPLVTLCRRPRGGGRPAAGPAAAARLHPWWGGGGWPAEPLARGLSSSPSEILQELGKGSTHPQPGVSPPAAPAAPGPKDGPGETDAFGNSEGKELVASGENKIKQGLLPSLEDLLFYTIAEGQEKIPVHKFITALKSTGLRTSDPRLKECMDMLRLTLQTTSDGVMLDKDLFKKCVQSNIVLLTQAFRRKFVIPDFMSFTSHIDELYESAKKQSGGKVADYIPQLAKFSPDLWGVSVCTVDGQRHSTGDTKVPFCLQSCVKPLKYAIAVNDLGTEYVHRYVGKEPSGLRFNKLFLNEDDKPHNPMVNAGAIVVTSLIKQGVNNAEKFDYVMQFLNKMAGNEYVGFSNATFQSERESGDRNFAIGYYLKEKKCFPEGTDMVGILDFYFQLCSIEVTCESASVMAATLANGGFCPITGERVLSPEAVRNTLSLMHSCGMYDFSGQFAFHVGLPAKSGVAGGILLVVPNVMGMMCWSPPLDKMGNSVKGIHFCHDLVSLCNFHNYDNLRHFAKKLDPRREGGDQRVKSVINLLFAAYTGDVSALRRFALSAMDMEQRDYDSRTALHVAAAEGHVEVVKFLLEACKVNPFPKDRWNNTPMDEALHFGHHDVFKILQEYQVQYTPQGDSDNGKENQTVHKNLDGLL

NC(=O)N/N=C/c1ccc([N+](=O)[O-])o1
active: Potency [1] 17.2 µM and 21.1 µM
inactive: activation [2] -0.844% and -0.297% | activation [3] -2.02% and 0.212% | Potency [4] | outcome [5] | activation [6] 5.25% and 3.59%

CN(C)CCC=C1c2ccccc2CCc2ccccc21
inactive: outcome [7] | outcome [8] | outcome [9] | Potency [1] | activation [2] -8.64% and -6.53% | outcome [10] | activation [6] -1.66% and 0.429%

NCCNCCNCCNCCN
inactive: Potency [1] | activation [3] -1.8% and -0.273% | outcome [10] | activation [6] -0.491% and -2.35%

NC(=O)c1ncn([C@@H]2O[C@H](CO)[C@@H](O)[C@H]2O)c1N
128%: viability (% of control) [14]
inactive: outcome [11] | outcome [12] | outcome [13] | Potency [16] | Potency [17]
159%: viability, percent of control [15]

O=C1O[C@H]([C@@H](O)CO)C(O)=C1O
inactive: activation [2] -0.0449% and -0.779% | outcome [10] | activation [6] 0.758% and 0.0107%
active: Potency [1] 61.1 µM

Oc1cccc(O)c1
inactive: activation [2] 5.92% | activation [3] -1.45% | Potency [18] | Potency [4] | outcome [10] | activation [6] 2.18%

CCOC(=O)c1ccc(O)cc1
inactive: activation [2] -7.13% | activation [6] 6.21%

CCCCCCCCCCCCOS(=O)(=O)O
inactive: Potency [1] | Potency [18] | Potency [4] | outcome [10] | outcome [5] | activation [6] 1.08% [middle of 4 runs]

[Cl][In]([Cl])[Cl]
inactive: activation [2] -6.82% | Potency [18] | Potency [4] | outcome [10] | activation [6] 0.307%

CNCC(O)c1ccc(O)c(O)c1 (configuration not stated)
inactive: Potency [19] | outcome [7] | outcome [9]

CC1(C)[C@@H]2CC[C@@]1(C)C(=O)C2
inactive: Potency [1] | activation [2] 0.0082% | activation [3] -0.497% | outcome [10] | activation [6] 1.1%

NC(=O)c1ncn([C@@H]2O[C@H](CO)[C@@H](O)[C@H]2O)n1
inactive: Potency [19] | outcome [8] | outcome [9] | Potency [1] | outcome [10] | activation [6] 0.173%

NCCNCCNCCN
inactive: Potency [1] | activation [2] -2.15% | outcome [10] | outcome [5]

O=S(=O)(O)NC1CCCCC1
inactive: activation [3] -0.941% | activation [6] 1.78%

CC1=C(CC(=O)O)c2cc(F)ccc2/C1=C\c1ccc(S(C)=O)cc1 (configuration not stated)
inactive: outcome [7] | outcome [8] | outcome [9]

CC12CCC(CC1)C(C)(C)O2
inactive: Potency [1] | activation [2] -1.89% | outcome [10] | activation [6] -0.144%

CC1=C(/C=C/C(C)=C/C=C/C(C)=C/C(=O)O)C(C)(C)CCC1
active: Potency [1] 54.5 µM
inactive: outcome [7] | outcome [8] | outcome [9] | outcome [20] | activation [2] 1.97% and 6.17% | activation [3] -2.87% and -2.33% | activation [6] 4.57% and 7.11%

CC(CN1c2ccccc2Sc2ccccc21)N(C)C (configuration not stated)
inactive: outcome [7] | outcome [8] | outcome [9] | activation [2] -4.88% | activation [6] -0.788%
active: Potency [3] 25.1 µM

Cc1cc(CC(=O)O)n(C)c1C(=O)c1ccc(Cl)cc1
inactive: activation [2] -3.75% | activation [6] 0.224%

CSc1ccc2c(c1)N(CCC1CCCCN1C)c1ccccc1S2 (configuration not stated)
inactive: outcome [7] | outcome [8] | outcome [9]

CC(O)COc1ccccc1 (configuration not stated)
inactive: Potency [1] | activation [2] 2.15% | activation [3] -2.71% | activation [6] 1.38%
